# Source: PubChem BioAssay AID1159580 (chemical genetic matrix, 2015)
# About 2,000 (36%) of roughly 5,500 compounds were called active. Inconclusive results (about 18%) are left out. Some of the results follow. Values without a mark were called inactive. Rule as the data show it: active = normalized growth mostly below about 0.91 (no sharp cut-off); inconclusive = no clear call, values can overlap the other calls; inactive = mostly above about 0.92.
# Test: chemical genetic growth profiling, strain panel (AID 1159580);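 also: tested at 20 µM; growth read once vehicle control cultures reached saturation at 30 °C; 1 = growth at the plate median or of vehicle wells; lower values mean less growth of the strain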
# Settings: S. cerevisiae deletion strains, growth OD
# [1] = locus YDL101C, strain DUN1, active compounds read low
# [2] = locus YHR030C, strain SLT2, active compounds read low
compound,measurement,setting,value
Cc1ccc(NS(=O)(=O)c2ccc(-c3csc(C)n3)s2)c(C)c1,normalized growth,"locus YAR019C, strain CDC15, active compounds read low",0.977
same,normalized growth,"locus YBL105C, strain PKC1, active compounds read low",0.984
same,normalized growth,"locus YBR135W, strain CKS1, active compounds read low",0.979
same,normalized growth,"locus YBR136W, strain MEC1, active compounds read low",0.981
same,normalized growth,"locus YBR160W, strain CDC28, active compounds read low",0.983
same,normalized growth,"locus YDL017W, strain CDC7, active compounds read low",0.984
same,normalized growth,"locus YDL028C, strain MPS1, active compounds read low",0.98
same,normalized growth,[1],0.993
same,normalized growth,"locus YDL108W, strain KIN28, active compounds read low",0.972
same,normalized growth,"locus YDL132W, strain cdc53, active compounds read low",0.989
same,normalized growth,"locus YDL214C, strain PRR2, active compounds read low",0.904
same,normalized growth,"locus YDR052C, strain DBF4, active compounds read low",0.986
same,normalized growth,"locus YDR054C, strain cdc34, active compounds read low",0.975
same,normalized growth,"locus YDR226W, strain ADK1, active compounds read low",0.986
same,normalized growth,"locus YDR477W, strain SNF1, active compounds read low",0.885
same,normalized growth,"locus YER123W, strain YCK3, active compounds read low",0.888
same,normalized growth,"locus YER133W, strain GLC7, active compounds read low",0.883
same,normalized growth,"locus YFL009W, strain cdc4, active compounds read low",0.976
same,normalized growth,"locus YFL029C, strain CAK1, active compounds read low",0.979
same,normalized growth,"locus YFR003C, strain YPI1, active compounds read low",0.98
same,normalized growth,"locus YFR019W, strain FAB1, active compounds read low",0.934
same,normalized growth,"locus YFR028C, strain CDC14, active compounds read low",0.981
same,normalized growth,"locus YGR040W, strain KSS1, active compounds read low",0.895
same,normalized growth,"locus YGR052W, strain FMP48, active compounds read low",0.928
same,normalized growth,"locus YGR092W, strain DBF2, active compounds read low",0.913
same,normalized growth,[2],0.647 (active)
same,normalized growth,"locus YHR079C, strain IRE1, active compounds read low",0.883
same,normalized growth,"locus YHR082C, strain KSP1, active compounds read low",0.976
same,normalized growth,"locus YHR205W, strain SCH9, active compounds read low",0.977
same,normalized growth,"locus YIL147C, strain SLN1, active compounds read low",0.982
same,normalized growth,"locus YJL095W, strain BCK1, active compounds read low",0.859
same,normalized growth,"locus YJL128C, strain PBS2, active compounds read low",0.943
same,normalized growth,"locus YJL157C, strain FAR1, active compounds read low",0.931
same,normalized growth,"locus YJR016C, strain ILV3, active compounds read low",0.983
same,normalized growth,"locus YJR066W, strain TOR1 (second series), active compounds read low",0.826
same,normalized growth,"locus YJR066W, strain TOR1, active compounds read low",0.936
same,normalized growth,"locus YKL048C, strain ELM1, active compounds read low",0.957
same,normalized growth,"locus YKL067W, strain YNK1, active compounds read low",0.898
same,normalized growth,"locus YKL101W, strain HSL1, active compounds read low",0.894
same,normalized growth,"locus YKL193C, strain SDS22, active compounds read low",0.985
same,normalized growth,"locus YKL203C, strain TOR2, active compounds read low",0.92
same,normalized growth,"locus YLR113W, strain HOG1, active compounds read low",0.676 (active)
same,normalized growth,"locus YLR133W, strain CKI1, active compounds read low",0.902
same,normalized growth,"locus YLR403W, strain SFP1, active compounds read low",0.912
same,normalized growth,"locus YML070W, strain DAK1, active compounds read low",0.856
same,normalized growth,"locus YMR001C, strain CDC5, active compounds read low",0.977
same,normalized growth,"locus YMR205C, strain PFK2 (second series), active compounds read low",0.915
same,normalized growth,"locus YMR277W, strain FCP1, active compounds read low",0.98
same,normalized growth,"locus YNL006W, strain LST8, active compounds read low",0.978
same,normalized growth,"locus YNL020C, strain ARK1, active compounds read low",0.898
same,normalized growth,"locus YNL161W, strain CBK1, active compounds read low",0.982
same,normalized growth,"locus YNL183C, strain NPR1, active compounds read low",0.893
same,normalized growth,"locus YNL207W, strain RIO2, active compounds read low",0.975
same,normalized growth,"locus YNL222W, strain SSU72, active compounds read low",0.986
same,normalized growth,"locus YNL307C, strain MCK1 (second series), active compounds read low",0.887
same,normalized growth,"locus YOL078W, strain AVO1, active compounds read low",0.983
same,normalized growth,"locus YOL136C, strain PFK27, active compounds read low",0.915
same,normalized growth,"locus YOR061W, strain CKA2, active compounds read low",0.84
same,normalized growth,"locus YOR119C, strain RIO1, active compounds read low",0.93
same,normalized growth,"locus YOR231W, strain MKK1, active compounds read low",0.806
same,normalized growth,"locus YOR329C, strain SCD5, active compounds read low",0.98
same,normalized growth,"locus YPL031C, strain PHO85, active compounds read low",0.892
same,normalized growth,"locus YPL153C, strain RAD53, active compounds read low",0.937
same,normalized growth,"locus YPL204W, strain HRR25, active compounds read low",0.881
same,normalized growth,"locus YPL209C, strain IPL1, active compounds read low",0.982
same,normalized growth,"locus YPL256C, strain CLN2, active compounds read low",0.715 (active)
same,normalized growth,"locus YPR025C, strain CCL1, active compounds read low",0.981
same,normalized growth,"locus YPR106W, strain ISR1, active compounds read low",0.988
same,normalized growth,"locus YPR111W, strain DBF20, active compounds read low",0.962
same,normalized growth,"strain NNK1, active compounds read low",0.974
same,normalized growth,"strain TSCII, active compounds read low",0.975
Cc1nc(-c2ccc(S(=O)(=O)N3CCN(c4ncnc5scc(-c6ccccc6)c45)CC3)s2)cs1,normalized growth,"locus YAL013W, strain DEP1, active compounds read low",1.02
same,normalized growth,"locus YBR229C, strain ROT2, active compounds read low",1
same,normalized growth,"locus YCL061C, strain MRC1, active compounds read low",1.01
same,normalized growth,[1],1
same,normalized growth,"locus YDR150W, strain NUM1, active compounds read low",0.936
same,normalized growth,"locus YEL061C, strain CIN8, active compounds read low",0.995
same,normalized growth,"locus YGR078C, strain PAC10, active compounds read low",1.01
same,normalized growth,[2],1.04
same,normalized growth,"locus YHR087W, strain rtc3, active compounds read low",1.02
same,normalized growth,"locus YJL187C, strain SWE1, active compounds read low",1.02
same,normalized growth,"locus YJR043C, strain POL32, active compounds read low",1.01
same,normalized growth,"locus YJR075W, strain HOC1, active compounds read low",1.02
same,normalized growth,"locus YLR039C, strain RIC1, active compounds read low",1.03
same,normalized growth,"locus YLR058C, strain SHM2 (second series), active compounds read low",1.01
same,normalized growth,"locus YLR085C, strain ARP6, active compounds read low",1.05
same,normalized growth,"locus YLR262C, strain YPT6, active compounds read low",1.02
same,normalized growth,"locus YML094W, strain GIM5, active compounds read low",1.02
same,normalized growth,"locus YMR219W, strain ESC1, active compounds read low",1.01
same,normalized growth,"locus YMR263W, strain SAP30, active compounds read low",1.03
same,normalized growth,"locus YMR307W, strain GAS1, active compounds read low",0.952
same,normalized growth,"locus YNL153C, strain GIM3, active compounds read low",1
same,normalized growth,"locus YNL298W, strain CLA4 (second series), active compounds read low",1.03
same,normalized growth,"locus YNL322C, strain KRE1, active compounds read low",1.01
same,normalized growth,"locus YNR030W, strain Alg12, active compounds read low",1.01
same,normalized growth,"locus YOL006C, strain TOP1, active compounds read low",0.997
same,normalized growth,"locus YPL055C, strain LGE1, active compounds read low",0.897
same,normalized growth,"locus YPL241C, strain CIN2, active compounds read low",1.05
same,normalized growth,"locus YPR135W, strain CTF4, active compounds read low",0.993
